Measurements: PubChem BioAssay (NCATS)
Calls of active or inactive are those of the source. Calls come from the whole dose curve; as a rule, active = well fitted inhibition curve with a large enough effect; inconclusive = small, poorly fitted or top-dose-only effect; inactive = no such curve, though single readings can be large or run the other way.

Test: qHTS assay for measurement of the activity of small molecule inhibitors on Zika virus induced Caspase-3 activity in human astrocytoma cells (AID 1224859)
Settings: SNB-19 ZIKV-induced caspase-3/7, luminescence, 6 h; series mostly up to 45.7 µM
Summary of the method: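 In SNB-19 cells plated at 250 cells/well and grown 16-20 h, compounds were applied 1 h before ZIKV (2 FFU/cell). Six hours later caspase-3/7 luminescence was recorded.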
In the case of `CN(C)CCOC(=O)C(c1ccccc1)C1(O)CCCC1` (stereo unspecified), the outcome is reported as “inactive”.
With `O=C(O)C1(C(=O)O)CCC1.[NH2-].[NH2-].[Pt+2]` the outcome was “inactive”.
With `CC(CNC1CCCCC1)OC(=O)c1ccccc1` (stereo unspecified) the outcome was “inactive”.
With `O=C1C(=O)c2ccccc2C(O)=C1C1CCC(c2ccc(Cl)cc2)CC1` (stereo unspecified) the outcome was “inactive”.
For `CN1CCN(C2=Nc3cc(F)ccc3Cc3ccccc32)CC1`, the outcome was “inactive”.
For `CCOC(=O)Nc1ccc2c(c1)N(C(=O)CCN1CCOCC1)c1ccccc1S2`, the outcome was “inactive”.
For `CC(C)[C@@H]1CC[C@@H](C)CC1=O`, the outcome was “inactive”.
For `CN=C(N)NCCC[C@H](N)C(=O)O`, the outcome was “inactive”.
With `NS(=O)(=O)Cc1noc2ccccc12` the outcome was “inactive”.
For `CCCCCCCCCCCCOCCOCCOCCOCCOCCOCCOCCOCCOCCO`, the outcome was “inactive”.
With `OC[C@H]1O[C@@H](Oc2ccc(O)cc2)[C@H](O)[C@@H](O)[C@@H]1O` the outcome was “inactive”.
With `CC(C)=CCOc1ccc(/C=C/C(=O)c2ccc(OCC=C(C)C)cc2OCC(=O)O)cc1` the outcome was “inactive”.
In the case of `CCCCN=C(N)N=C(N)N`, the outcome is reported as “inactive”.
With `CCCN(CCC)S(=O)(=O)c1ccc(C(=O)O)cc1` the outcome was “inactive”.
With `CCO[C@@H]1O[C@H](C(COCc2ccccc2)OCc2ccccc2)[C@H](OCc2ccccc2)[C@H]1O` (stereo partly specified) the outcome was “inactive”.
With `C[N+]1(C)CCC(=C(c2ccccc2)c2ccccc2)CC1` the outcome was “inactive”.
In the case of `CC(=O)NC(=O)c1ccccc1O`, the outcome is reported as “inactive”.
With `CCOc1ccccc1OCCN[C@H](C)Cc1ccc(OC)c(S(N)(=O)=O)c1` the outcome was “inactive”.
In the case of `CCN1/C(=C/C=C/c2sc3ccccc3[n+]2CC)Sc2ccccc21`, the outcome is reported as “inactive”.
For `Cc1cccc(C)c1NC(=O)c1ccccc1C(=O)O`, the outcome was “inactive”.
For `C#C[C@]1(O)CC[C@H]2[C@@H]3[C@H](C)CC4=C(CCC(=O)C4)[C@H]3CC[C@@]21C`, the outcome was “inactive”.
For `OC[C@H]1O[C@@H]2O[C@H]3[C@H](O)[C@@H](O)[C@@H](O[C@H]4[C@H](O)[C@@H](O)[C@@H](O[C@H]5[C@H](O)[C@@H](O)[C@@H](O[C@H]6[C@H](O)[C@@H](O)[C@@H](O[C@H]7[C@H](O)[C@@H](O)[C@@H](O[C@H]8[C@H](O)[C@@H](O)[C@@H](O[C@H]1[C@H](O)[C@H]2O)O[C@@H]8CO)O[C@@H]7CO)O[C@@H]6CO)O[C@@H]5CO)O[C@@H]4CO)O[C@@H]3CO`, the outcome was “inactive”.
For `O[C@@H](c1cc(C(F)(F)F)nc2c(C(F)(F)F)cccc12)[C@H]1CCCCN1`, the outcome was “inactive”.
In the case of `Cc1nc(-c2ccc(Cl)cc2)oc1COC(C)(C)C(=O)O`, the outcome is reported as “inactive”.
With `CCCc1ncc(C[n+]2ccccc2C)c(N)n1` the outcome was “inactive”.
With `CNCCCCOc1ccccc1Cc1ccccc1` the outcome was “inactive”.
In the case of `CCC(CC)(CC(=O)Nc1cccc(/C=C/c2nc(C3CCC3)cs2)c1)C(=O)O`, the outcome is reported as “inactive”.
In the case of `C=CCN1CCc2nc(N)sc2CC1`, the outcome is reported as “inactive”.
For `CCOc1ccc(NC(C)=O)cc1`, the outcome was “inactive”.
For `C[N+]12CCC(CC1)C(OC(=O)C(O)(c1ccccc1)c1ccccc1)C2` (stereo unspecified), the outcome was “inactive”.
In the case of `N#C/C(=C1\SCC(c2ccccc2Cl)S1)n1ccnc1` (stereo unspecified), the outcome is reported as “inactive”.
In the case of `COc1ccc(C(=O)c2ccccc2)c(O)c1`, the outcome is reported as “inactive”.
In the case of `CCc1oc2ccccc2c1C(=O)c1cc(I)c(O)c(I)c1`, the outcome is reported as “inactive”.
With `NC(=O)n1c(O)c(C(=O)c2cccs2)c2cc(Cl)ccc21` the outcome was “inactive”.
With `COc1ccc(CN(CCN(C)C)c2ncccn2)cc1` the outcome was “inactive”.
In the case of `C[C@H]1[C@H]2CC[C@H]3[C@@H]4CC=C5C[C@@H](N(C)C)CC[C@]5(C)[C@H]4CC[C@]23CN1C`, the outcome is reported as “inactive”.
